Measurements reported in PubChem BioAssay (Tox21).
Records with an inconclusive call do not appear. The source made the active and inactive calls. Unless noted, calls come from the whole dose curve; as a rule, active = well fitted curve in the direction sought with a large enough effect in the repeat runs; inconclusive = weak or mixed curves; inactive = no such curve, though single readings can be large; an effect the other way counts as inactive or inconclusive.

Assays:
[1] = qHTS assay to identify small molecule antagonists of the estrogen receptor beta (ER-beta) signaling pathway - cell viability counter screen (AID 1259382);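 note: HEK293T cells carrying ER-beta-UAS-bla reporter stimulated with estradiol; series mostly up to about 92 µM; nearly all actives have a fitted effect of over 55% in size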
Method in brief: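 HEK293T ER-beta-UAS-bla, 2% charcoal-stripped FBS; compounds + 1nM E2 16 hr 37C; CellTiter-Glo luminescence, 30 min RT.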

[2] = qHTS assay to identify small molecule agonists or antagonists of the thyroid stimulating hormone receptor (TSHR) signaling pathway - wild type cell line counter screen (AID 1259384; calls by dose curve)
Method in brief: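 Wild-type HEK293 cells were plated 18 h at 37 C/5% CO2, pin-dosed with compound plus Ro20-1724 medium, held 30 min at room temperature, then given cAMP-d2 and anti-cAMP-cryptate; fluorescence was read after 1 h. Fifteen concentrations, triplicate.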

[3] = target: Thyrotropin receptor (Homo sapiens) (UniProt P16473); experiment: qHTS assay to identify small molecule antagonists of the thyroid stimulating hormone receptor (TSHR) signaling pathway (AID 1259385; calls by dose curve; note: nearly all actives have a fitted effect of over 20% in size)
Method in brief: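 TSHR-HEK293 cells were plated and held 18 h at 37C/5% CO2, then given compound plus Ro20-1724 and stimulated with TSH at 1.5 ng/mL final. After 30 min at room temperature, cAMP was detected with cAMP-d2/anti-cAMP-cryptate (1 h) by fluorescence.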

[4] = qHTS assay to identify small molecule agonists of the estrogen receptor alpha (ER-alpha) signaling pathway in the presence of an antagonist - cell viability counter screen (AID 1259386);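 note: series mostly up to about 92 µM; cells exposed to compounds for 22 h at 37 °C before the viability read; nearly all actives have a fitted effect of over 30% in size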
Method in brief: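 Steps: 5-day stripped-FBS culture; seed and incubate 24hr; add ICI-182,780 (10.0nM final); pin 15-point compound titration; incubate 22hr at 37C; add CellTiter-Fluor at 21hr; read fluorescence.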

[5] = target: Progesterone receptor (Homo sapiens) (UniProt P06401); experiment: qHTS assay to identify small molecule agonists of the progesterone receptor (PR) signaling pathway (AID 1346784; calls by dose curve; note: nearly all actives have a fitted effect of over 30% in size)
Method in brief: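 Compounds were tested for PR agonism in HEK 293T cells bearing a beta-lactamase gene under UAS control. Treatment lasted 16 hr at 37C; signal came from fluorescence of a FRET substrate.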

[6] = target: Progesterone receptor (Homo sapiens) (UniProt P06401); experiment: qHTS assay to identify small molecule antagonists of the progesterone receptor (PR) signaling pathway (AID 1346795; active = well fitted inhibition curve with a large enough effect in the signal ratio in the repeat runs, not every such curve was filed as active; the % refers to the signal ratio)
Method in brief: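 In HEK293T cells bearing the PR-UAS-bla reporter, compound effects on promegestone-driven (1 nM) beta-lactamase expression are assessed after 16 hr using a fluorescent FRET substrate incubated 2 hr at room temperature.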

[7] = qHTS assay to identify small molecule antagonists of the progesterone receptor (PR) signaling pathway - cell viability counter screen (AID 1346798); note: series mostly up to about 92 µM; nearly all actives have a fitted effect of over 50% in size
Method in brief: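 Following a 4 hr attachment, PR-UAS-bla HEK293T cells in charcoal-stripped FBS medium were exposed to compounds with R5020 for 16 hr; CellTiter-Glo was added and luminescence read after 30 min at room temperature.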

[8] = qHTS assay to identify small molecule agonists of the progesterone receptor (PR) signaling pathway - cell viability counter screen (AID 1346799; calls by dose curve; note: nearly all actives have a fitted effect of over 45% in size)
Method in brief: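 Here, 3,000 PR-UAS-bla HEK293T cells per well were treated with compounds for 16 hr after a 6 hr preincubation at 37C and 5% CO2; cell viability is the CellTiter-Glo luminescence signal.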

[9] = qHTS assay to identify small molecule antagonists of the TGF-beta/Smad signaling pathway - cell viability counter screen (AID 1346824); note: nearly all actives have a fitted effect of over 50% in size
Method in brief: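 SBE-bla HEK 293T cells were plated overnight at 37 C, then given compounds in DMSO plus TGF-beta1 (added as 0.25 ng/mL solution) for 5 hr. After the bla read, CellTiter-Glo was added to the same wells and luminescence read after 30 min at room temperature.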

[10] = qHTS assay to identify small molecule agonists of the TGF-beta/Smad signaling pathway - cell viability counter screen (AID 1346829); note: top concentration of the series differs between compounds; nearly all actives have a fitted effect of over 45% in size
Method in brief: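 Tox21 qHTS format: SBE-bla HEK 293T cells treated with DMSO-dissolved compounds for 5 hr; CellTiter-Glo luminescence after 30 min at room temperature.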

[11] = qHTS assay to identify small molecule agonists of the TGF-beta/Smad signaling pathway (AID 1346859; active = well fitted activation curve with a large enough effect in the signal ratio in the repeat runs, not every such curve was filed as active; the % refers to the signal ratio; note: series mostly up to about 77 µM)
Method in brief: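 Each well held 4,000 SBE-bla HEK 293T cells incubated overnight before compound addition; 5 hr later the cleavable FRET substrate went on for 2 hr at room temperature, and fluorescence was read at two emissions.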

[12] = target: Thyrotropin-releasing hormone receptor (Homo sapiens) (UniProt P34981); experiment: qHTS assay to identify small molecule antagonists of the thyrotropin-releasing hormone receptor (TRHR) signaling pathway (AID 1346877; active = well fitted inhibition curve with a large enough effect in the repeat runs, not every such curve was filed as active; note: series mostly up to about 51 µM)
Method in brief: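 Human TRHR in HEK293 cells; inhibition of the intracellular calcium rise triggered by 1 nM TRH was followed by fluorescence over 3 min. Compounds were run at 15 concentrations, three replicates each.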

[13] = target: Thyrotropin-releasing hormone receptor (Homo sapiens) (UniProt P34981); experiment: qHTS assay to identify small molecule agonists of the thyrotropin-releasing hormone receptor (TRHR) signaling pathway (AID 1346891; calls by dose curve; note: series mostly up to about 58 µM)
Method in brief: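 Screening of agonists relied on calcium signalling in HEK293 cells expressing human TRHR: dye loading 2 h at 37 °C preceded compound addition and a 3-min fluorescence time course.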

[14] = Human pregnane X receptor (PXR) small molecule agonists, qHTS cell viability counter screen (AID 1346977); note: nearly all actives have a fitted effect of over 50% in size
Method in brief: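 Tox21 qHTS format; PXR-Luc HepG2, 2,000/well, charcoal-stripped FBS 5%. Cpd exposure 24hr. Read: CellTiter-Fluor fluorescence, multiplexed with luciferase.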

[15] = Caspase-3/7 induction in CHO-K1 cells by small molecules, qHTS cell viability counter screen (AID 1346979); note: nearly all actives have a fitted effect of over 35% in size
Method in brief: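 CellTiter-Fluor viability check, qHTS format: wild-type CHO-K1, 16hr compound treatment, 1hr reagent incubation, fluorescence read.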

[16] = Caspase-3/7 induction in CHO-K1 cells by small molecules, qHTS assay (AID 1346980); note: nearly all actives have a fitted effect of over 15% in size
Method in brief: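 Wild-type cells were seeded at 1,500 per well and settled 5 hr at 37 C, 5% CO2, then exposed to DMSO-dissolved compounds for 17 hr. Caspase-Glo 3/7 reagent was added, and luminescence was read after 30min at room temperature.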

[17] = Caspase-3/7 induction in HepG2 cells by small molecules, qHTS cell viability counter screen (AID 1346981); note: series mostly up to about 92 µM; nearly all actives have a fitted effect of over 30% in size
Method in brief: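 The parent HepG2 line is plated at 2,000 cells per well and rested 5 hr before compound pinning from DMSO stocks. Following a 16-hr treatment at 37 C, a fluorogenic live-cell substrate (CellTiter-Fluor) reports viability after 1 hr.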

[18] = target: Nuclear receptor subfamily 1 group I member 2 (Homo sapiens) (UniProt O75469); experiment: Human pregnane X receptor (PXR) small molecule agonists, qHTS assay (AID 1346982); note: nearly all actives have a fitted effect of over 35% in size
Method in brief: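 After plating in 5% charcoal-stripped FBS and a 5 hr rest, PXR-Luc HepG2 cells received compounds in DMSO. Following 24 hr at 37 C, ONE-Glo was added and light output read.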

[19] = target: Estrogen receptor (Homo sapiens) (UniProt P03372); experiment: qHTS assay to identify small molecule agonists of the estrogen receptor alpha (ER-alpha) signaling pathway in the presence of an antagonist (AID 1259383; calls by dose curve; note: top concentration of the series differs between compounds; nearly all actives have a fitted effect of over 15% in size)
Method in brief: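 ER-alpha agonism measured under antagonist challenge: 10.0nM ICI-182,780 (final) plus compound, 15 concentrations, 22hr, VM7Luc4E2 ERE-luciferase cells. Read by luminescence.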

[20] = Caspase-3/7 induction in HepG2 cells by small molecules, qHTS assay (AID 1346978); note: nearly all actives have a fitted effect of over 15% in size
Method in brief: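 Wild-type HepG2 cells (2,000/well) were settled 5 h at 37 C, 5% CO2, then exposed to compounds in DMSO for 17 h. Caspase-3/7 activity was read by luminescence 30 min after adding Caspase-Glo 3/7 reagent at room temperature.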

Measured: Potency

Sequence of Progesterone receptor (Homo sapiens) (P06401 whole entry, looked up): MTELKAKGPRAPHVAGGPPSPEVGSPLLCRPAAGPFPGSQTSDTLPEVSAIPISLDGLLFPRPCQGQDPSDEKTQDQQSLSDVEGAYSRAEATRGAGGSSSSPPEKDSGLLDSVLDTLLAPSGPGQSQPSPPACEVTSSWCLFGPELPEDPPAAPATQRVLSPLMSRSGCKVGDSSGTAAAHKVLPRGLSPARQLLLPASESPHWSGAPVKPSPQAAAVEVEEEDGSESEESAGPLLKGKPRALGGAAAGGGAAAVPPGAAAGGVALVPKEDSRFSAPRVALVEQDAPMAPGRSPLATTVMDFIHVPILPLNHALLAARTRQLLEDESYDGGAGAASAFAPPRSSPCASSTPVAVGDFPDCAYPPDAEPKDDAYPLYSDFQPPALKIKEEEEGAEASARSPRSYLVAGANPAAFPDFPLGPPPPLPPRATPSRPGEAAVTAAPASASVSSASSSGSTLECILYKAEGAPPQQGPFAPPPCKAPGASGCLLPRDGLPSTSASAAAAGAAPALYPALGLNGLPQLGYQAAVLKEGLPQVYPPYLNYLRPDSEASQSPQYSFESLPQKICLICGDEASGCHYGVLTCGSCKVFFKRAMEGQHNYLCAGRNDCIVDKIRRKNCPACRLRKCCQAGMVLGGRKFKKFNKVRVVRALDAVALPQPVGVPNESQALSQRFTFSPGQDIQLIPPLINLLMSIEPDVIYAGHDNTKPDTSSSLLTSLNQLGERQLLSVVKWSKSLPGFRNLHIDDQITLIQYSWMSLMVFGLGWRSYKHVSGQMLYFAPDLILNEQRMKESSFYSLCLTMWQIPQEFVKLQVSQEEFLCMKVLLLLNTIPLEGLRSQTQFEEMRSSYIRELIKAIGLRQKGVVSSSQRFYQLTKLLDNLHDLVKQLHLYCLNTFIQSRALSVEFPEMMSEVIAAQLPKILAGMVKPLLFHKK
Sequence of Estrogen receptor (Homo sapiens) (P03372 whole entry, looked up): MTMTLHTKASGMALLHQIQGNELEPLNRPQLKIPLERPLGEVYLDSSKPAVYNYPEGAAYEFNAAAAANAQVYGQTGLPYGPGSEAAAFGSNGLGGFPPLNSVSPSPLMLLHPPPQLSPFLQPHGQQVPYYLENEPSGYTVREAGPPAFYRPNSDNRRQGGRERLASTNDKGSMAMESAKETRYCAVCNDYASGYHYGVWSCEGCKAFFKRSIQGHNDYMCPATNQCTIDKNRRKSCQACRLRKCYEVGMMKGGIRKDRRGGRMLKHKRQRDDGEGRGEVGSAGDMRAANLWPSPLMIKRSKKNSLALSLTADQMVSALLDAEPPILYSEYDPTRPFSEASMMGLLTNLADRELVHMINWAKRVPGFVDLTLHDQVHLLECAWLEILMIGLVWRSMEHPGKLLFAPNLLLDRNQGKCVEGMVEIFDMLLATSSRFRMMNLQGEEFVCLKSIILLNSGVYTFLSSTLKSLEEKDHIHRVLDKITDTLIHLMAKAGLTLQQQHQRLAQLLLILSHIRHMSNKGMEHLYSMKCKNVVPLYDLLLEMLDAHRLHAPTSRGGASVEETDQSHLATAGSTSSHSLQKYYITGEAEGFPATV
Sequence of Thyrotropin-releasing hormone receptor (Homo sapiens) (P34981 whole entry, looked up): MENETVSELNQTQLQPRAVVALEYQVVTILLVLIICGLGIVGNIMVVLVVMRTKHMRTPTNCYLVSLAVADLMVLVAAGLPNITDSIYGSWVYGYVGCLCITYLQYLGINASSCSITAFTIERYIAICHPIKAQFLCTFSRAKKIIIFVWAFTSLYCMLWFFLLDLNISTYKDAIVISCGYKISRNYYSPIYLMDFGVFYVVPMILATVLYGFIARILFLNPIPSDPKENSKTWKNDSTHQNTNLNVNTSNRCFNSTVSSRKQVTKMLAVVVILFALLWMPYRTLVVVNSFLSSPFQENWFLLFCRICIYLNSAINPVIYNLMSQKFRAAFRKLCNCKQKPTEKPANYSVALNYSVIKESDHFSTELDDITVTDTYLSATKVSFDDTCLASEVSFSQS
Sequence of Nuclear receptor subfamily 1 group I member 2 (Homo sapiens) (O75469 whole entry, looked up): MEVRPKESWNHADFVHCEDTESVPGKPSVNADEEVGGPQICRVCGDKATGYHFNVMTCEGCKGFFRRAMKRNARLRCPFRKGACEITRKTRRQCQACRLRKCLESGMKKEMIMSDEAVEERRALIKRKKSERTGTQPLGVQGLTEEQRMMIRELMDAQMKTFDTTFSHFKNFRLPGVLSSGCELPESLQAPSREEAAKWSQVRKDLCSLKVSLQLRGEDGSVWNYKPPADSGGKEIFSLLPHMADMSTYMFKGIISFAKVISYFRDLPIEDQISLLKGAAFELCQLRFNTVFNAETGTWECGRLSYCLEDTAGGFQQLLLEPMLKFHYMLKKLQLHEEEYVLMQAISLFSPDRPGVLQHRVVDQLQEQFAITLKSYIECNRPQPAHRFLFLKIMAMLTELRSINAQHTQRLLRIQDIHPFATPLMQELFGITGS
Sequence of Thyrotropin receptor (Homo sapiens) (P16473 whole entry, looked up): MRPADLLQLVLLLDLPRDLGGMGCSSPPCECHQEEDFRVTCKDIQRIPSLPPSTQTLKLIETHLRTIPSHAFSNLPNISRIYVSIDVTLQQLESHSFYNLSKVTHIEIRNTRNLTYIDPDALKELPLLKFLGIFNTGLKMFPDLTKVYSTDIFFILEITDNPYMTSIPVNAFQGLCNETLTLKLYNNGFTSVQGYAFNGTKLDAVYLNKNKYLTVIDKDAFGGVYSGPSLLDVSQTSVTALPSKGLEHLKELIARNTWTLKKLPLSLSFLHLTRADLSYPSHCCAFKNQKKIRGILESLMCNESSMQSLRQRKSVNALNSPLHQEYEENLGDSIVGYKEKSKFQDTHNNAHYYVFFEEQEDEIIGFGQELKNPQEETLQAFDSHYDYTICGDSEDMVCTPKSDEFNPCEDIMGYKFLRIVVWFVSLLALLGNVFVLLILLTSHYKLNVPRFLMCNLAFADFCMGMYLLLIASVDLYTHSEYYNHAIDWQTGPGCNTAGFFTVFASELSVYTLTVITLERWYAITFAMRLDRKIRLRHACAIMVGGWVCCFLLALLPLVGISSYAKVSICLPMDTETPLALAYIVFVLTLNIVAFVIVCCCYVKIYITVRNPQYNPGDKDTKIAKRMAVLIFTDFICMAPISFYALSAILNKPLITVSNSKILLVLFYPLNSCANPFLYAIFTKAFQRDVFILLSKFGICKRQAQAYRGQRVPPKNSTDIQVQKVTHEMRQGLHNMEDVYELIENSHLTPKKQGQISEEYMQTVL

O=C1c2ccccc2-c2ccccc21
inactive: [1] | [2] | [3] | [4] | [5] | [6] | [7] | [8] | [9] | [10] | [11] | [12] | [13] | [14] | [15] | [16] | [17] | [18]

CCCO
inactive: [1] | [19] | [4] | [5] | [8] | [9] | [10] | [11] | [14] | [15] | [16] | [17] | [18]

O=C(O)c1ccccc1C(=O)OCc1ccccc1
inactive: [1] | [2] | [3] | [4] | [5] | [6] | [7] | [8] | [9] | [10] | [11] | [12] | [13] | [14] | [20] | [15] | [16] | [17]

NS(=O)(=O)c1ccc(Cl)c(S(N)(=O)=O)c1
inactive: [1] | [19] | [2] | [5] | [6] | [7] | [8] | [9] | [11] | [13] | [14] | [15] | [16] | [17] | [18]

COc1cc2c(Nc3ccc(Br)cc3F)ncnc2cc1OCC1CCN(C)CC1
inactive: [1] | [19] | [4] | [5] | [6] | [7] | [8] | [9] | [10] | [11] | [14] | [15] | [16] | [17] | [18]

Cc1nc2n(c(=O)c1CCN1CCC(C(=O)c3ccc(F)cc3)CC1)CCS2
inactive: [1] | [19] | [2] | [5] | [8] | [9] | [10] | [11] | [12] | [13] | [15] | [17]

CC(=O)/C=C/c1ccco1
inactive: [1] | [19] | [2] | [5] | [6] | [7] | [8] | [9] | [10] | [11] | [12] | [13] | [20] | [15] | [16] | [17] | [18]

CCCCCCCCCCCCC1CO1 (stereo not drawn)
inactive: [1] | [19] | [4] | [6] | [7] | [9] | [10] | [11] | [12] | [13] | [20] | [15] | [16] | [17] | [18]
